Experimental findings from PubChem BioAssay are described below.

Values without a mark were called inactive. For some assays here: Entries with a potency or affinity are not part of this list. Calls of active or inactive are those of the source. Unless noted, the rule behind the calls is not given here.

The nature of assay [1]: antimalarial activity against Dd2 strain (AID 2302;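 active = growth inhibition above 50% at the single 2 µM test dose, taken to imply half-maximal potency below 2 µM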;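 note: 0% = DMSO untreated growth and 100% = chloroquine plus artemisinin killed control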). To be noted: P. falciparum Dd2 in RBCs, LDH growth readout, 72 h; at 2 µM; hits give high values.
Assay [2] in a line: HepG2 cytotoxicity, primary screen, cytotoxicity control for P. falciparum antimalarial project, cell-based, ATP luminescence (AID 2303;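 active = inhibition above 50%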;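 note: 0% = DMSO wells and 100% = digitonin-killed cells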). To be noted: HepG2 viability, 24-48 h, at 10 µM, hits give high values.
The target in assay [3] is L-lactate dehydrogenase (Plasmodium falciparum (isolate CDC / Honduras)) (UniProt Q27743). In words: PfLDH activity inhibition – cell lysate, 3D7 strain, counter-screen for P. falciparum growth inhibition project (AID 2304).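 Note: 0% = vehicle and 100% = reference inhibitor.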 The settings on record: P. falciparum 3D7 crude extract, LDH APAD/NBT absorbance; at 2 µM; hits give high values. On the technique in general: Counterscreens check selectivity or assay interference.

The nature of assay [4]: inhibition of 3D7 malaria parasite growth – strain 3D7 (AID 2306).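 Note: 0% = DMSO wells and 100% = chloroquine plus artemisinin control wells.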 The settings on record: P. falciparum 3D7 erythrocytic growth, LDH absorbance, 72 h; at 2 µM; hits give high values.
In assay [5] the target is Calcium-dependent protein kinase 1 (Plasmodium falciparum (isolate 3D7)) (UniProt P62344). In words: PfCDPK1 kinase inhibitors, biochemical, TCAMS library (AID 1159585; cut-off not given, nearly all actives have IC50 up to about 0.98 µM;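 note: inhibitors leave more ATP so luminescence rises with inhibition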). To be noted: recombinant PfCDPK1, Kinase-Glo ATP depletion luminescence. Background: Kinase-Glo measures the ATP left after a reaction by luminescence.
The target in assay [6] is Plasmodium falciparum protein kinase 6 (PK6, PF3D7_1337100) (UniProt Q8IDW1). In words: PfPK6 kinase inhibitors, biochemical, TCAMS library (AID 1159586). The settings on record: recombinant PfPK6, Kinase-Glo ATP depletion luminescence.
For assay [7], the target named is Protein kinase 7 (PK7), Plasmodium falciparum 3D7 (PF3D7_0213400) (UniProt Q7YTF7). In words: inhibition of Plasmodium PK7 catalytic activity – biochemical, TCAMS antimalarial set, Kinase-Glo luminescence (AID 1159587). To be noted: recombinant PfPK7, Kinase-Glo ATP depletion luminescence.
In assay [8] the target is Calcium-dependent protein kinase 4 (Plasmodium falciparum (isolate 3D7)) (UniProt Q8IBS5). In words: PfCDPK4 kinase inhibitors, biochemical, TCAMS library (AID 1159588; cut-off not given, nearly all actives have IC50 up to about 0.91 µM). To be noted: recombinant PfCDPK4, Kinase-Glo ATP depletion luminescence.
Calcium-dependent protein kinase 4 (Plasmodium falciparum (isolate 3D7)), sequence (Q8IBS5 whole entry, looked up): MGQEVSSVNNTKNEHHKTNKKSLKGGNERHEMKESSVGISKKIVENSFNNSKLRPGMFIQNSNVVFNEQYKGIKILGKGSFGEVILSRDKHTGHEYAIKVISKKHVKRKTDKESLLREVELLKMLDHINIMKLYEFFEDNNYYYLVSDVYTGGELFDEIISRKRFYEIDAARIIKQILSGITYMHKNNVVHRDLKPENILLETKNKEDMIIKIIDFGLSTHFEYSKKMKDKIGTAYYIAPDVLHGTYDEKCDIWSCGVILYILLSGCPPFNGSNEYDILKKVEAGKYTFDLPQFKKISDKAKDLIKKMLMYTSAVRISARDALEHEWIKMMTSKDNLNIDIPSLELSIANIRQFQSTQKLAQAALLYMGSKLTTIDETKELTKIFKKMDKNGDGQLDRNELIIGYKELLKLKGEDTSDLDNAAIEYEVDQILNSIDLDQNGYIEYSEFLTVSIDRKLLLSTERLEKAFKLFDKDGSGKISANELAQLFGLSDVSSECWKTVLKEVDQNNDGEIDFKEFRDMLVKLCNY

Protein kinase 7 (PK7), Plasmodium falciparum 3D7 (PF3D7_0213400), sequence (Q7YTF7 1-343): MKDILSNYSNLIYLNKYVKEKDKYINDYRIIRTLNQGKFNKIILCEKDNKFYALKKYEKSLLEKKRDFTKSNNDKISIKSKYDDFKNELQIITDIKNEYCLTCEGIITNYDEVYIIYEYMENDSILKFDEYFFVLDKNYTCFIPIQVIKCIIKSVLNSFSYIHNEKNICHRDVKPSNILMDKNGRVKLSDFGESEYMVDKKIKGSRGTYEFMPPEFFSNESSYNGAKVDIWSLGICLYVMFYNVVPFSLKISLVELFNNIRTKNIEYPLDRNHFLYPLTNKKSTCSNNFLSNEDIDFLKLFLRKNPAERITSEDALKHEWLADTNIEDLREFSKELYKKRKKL
Calcium-dependent protein kinase 1 (Plasmodium falciparum (isolate 3D7)), sequence (P62344 whole entry, looked up): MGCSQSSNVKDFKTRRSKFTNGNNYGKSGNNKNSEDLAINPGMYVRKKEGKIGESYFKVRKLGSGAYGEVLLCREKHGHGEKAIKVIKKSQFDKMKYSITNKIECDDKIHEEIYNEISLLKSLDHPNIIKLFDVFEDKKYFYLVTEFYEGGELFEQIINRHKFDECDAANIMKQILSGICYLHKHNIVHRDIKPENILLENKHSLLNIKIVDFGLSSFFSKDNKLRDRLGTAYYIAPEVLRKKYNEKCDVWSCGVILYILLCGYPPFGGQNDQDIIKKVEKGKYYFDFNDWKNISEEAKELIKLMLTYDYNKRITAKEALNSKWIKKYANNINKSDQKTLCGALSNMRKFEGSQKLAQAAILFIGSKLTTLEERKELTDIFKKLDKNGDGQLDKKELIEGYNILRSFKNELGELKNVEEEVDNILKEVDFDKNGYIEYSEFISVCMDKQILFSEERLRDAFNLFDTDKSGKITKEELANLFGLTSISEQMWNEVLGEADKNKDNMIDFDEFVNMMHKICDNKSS
L-lactate dehydrogenase (Plasmodium falciparum (isolate CDC / Honduras)), sequence (Q27743 whole entry, looked up): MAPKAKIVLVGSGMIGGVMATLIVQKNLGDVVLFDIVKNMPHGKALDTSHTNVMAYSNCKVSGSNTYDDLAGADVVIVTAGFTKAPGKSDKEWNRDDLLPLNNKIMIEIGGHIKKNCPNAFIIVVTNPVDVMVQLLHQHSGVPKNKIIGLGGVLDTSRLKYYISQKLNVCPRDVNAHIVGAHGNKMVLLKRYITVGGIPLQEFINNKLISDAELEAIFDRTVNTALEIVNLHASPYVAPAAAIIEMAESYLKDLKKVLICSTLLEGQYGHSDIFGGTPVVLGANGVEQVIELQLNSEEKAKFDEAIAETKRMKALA
Plasmodium falciparum protein kinase 6 (PK6, PF3D7_1337100), sequence (Q8IDW1 1-305): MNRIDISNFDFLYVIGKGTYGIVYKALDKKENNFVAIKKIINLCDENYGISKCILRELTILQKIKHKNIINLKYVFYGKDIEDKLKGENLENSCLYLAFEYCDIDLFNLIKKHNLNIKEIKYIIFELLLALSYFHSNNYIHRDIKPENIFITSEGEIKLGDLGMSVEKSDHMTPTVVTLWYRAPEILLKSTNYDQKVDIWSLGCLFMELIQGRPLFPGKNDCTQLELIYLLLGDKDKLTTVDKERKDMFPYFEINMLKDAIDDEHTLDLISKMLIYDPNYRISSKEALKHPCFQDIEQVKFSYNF

What is called inhibition is the change of the read-out against control, counted positive when it falls. As to `Cc1ccc(/C=C/C(=O)NC2CCC(N3CCC(c4ccccc4C)CC3)CC2)cc1F` (configuration not stated), the growth inhibition was 18% in assay [1] and 96% (active) in assay [4]. Besides, the inhibition was 51% (active) in assay [2] and 2% in assay [3]. Besides, the outcome in assay [5], in assay [6], in assay [7] and in assay [8] was inactive.
As to `CNC(=O)C1Cc2c([nH]c3cc(Cl)ccc23)C2(CCN(CCc3ccccc3)CC2)N1` (configuration not stated), the figures for the growth inhibition in assay [1] and in assay [4] were 3% and 91% (active), respectively. The values for the inhibition in assay [2] and in assay [3] were 14% and 4%, respectively. Besides, the outcome in assay [5], in assay [6], in assay [7] and in assay [8] was inactive.
For `N#Cc1ccc(-c2ccc(C(=O)NCCCCN3CCC(c4ccc5c(c4OCC(N)=O)CCCC5)CC3)cc2)cc1`, the results for the growth inhibition in assay [1] and in assay [4] were 23% and 87% (active), respectively. The values for the inhibition in assay [2] and in assay [3] were 21% and -3%, respectively. The outcome in assay [5], in assay [6], in assay [7] and in assay [8] was inactive.
With `COc1ccc2nc(-c3ccccc3)cc(NN=Cc3ccc([N+](=O)[O-])cc3)c2c1`, the growth inhibition was 100% (active) in assay [1] and 102% (active) in assay [4]. Also, the inhibition in assay [2] is 89% (active); in assay [3], 7%. In addition, the outcome in assay [5], in assay [6], in assay [7] and in assay [8] was inactive.
In the case of `COc1cc2c(cc1OC)CN(CCc1ccc(NC(=O)c3cc4cc(Cl)ccc4[nH]3)cc1)CC2`, the growth inhibition in assay [1] is 6%; in assay [4], 90% (active). The figures for the inhibition in assay [2] and in assay [3] were 3% and 2%, respectively. Moreover, the outcome in assay [5], in assay [6], in assay [7] and in assay [8] was inactive.
`CCc1sc(N2CCC(C)CC2)nc1C(=O)Nc1ccc(F)cc1C(F)(F)F`: the growth inhibition is 65% (active) in assay [1] and 94% (active) in assay [4]. The results for the inhibition in assay [2] and in assay [3] were 1% and 2%, respectively. Also, the outcome in assay [5], in assay [6], in assay [7] and in assay [8] was inactive.
As to `COc1ccc(NC(=O)Nc2ccc(-c3ccccc3)cc2)cc1Cn1nc(Cl)c(N2CCCNCC2)cc1=O`, the growth inhibition in assay [1] is 84% (active); in assay [4] it was 102% (active). Besides, the inhibition is 18% in assay [2] and 0% in assay [3]. Also, the result in assay [5], in assay [6], in assay [7] and in assay [8] was inactive.
As to `COc1ccc(Br)cc1C1[C@@H]2C(=O)N(c3ccc(Br)cc3)C(=O)[C@@H]2C2(C(=O)O)CC(OCc3ccccc3)CN12` (some centres not stated), the growth inhibition is 99% (active) in assay [1] and 104% (active) in assay [4]. For the same compound, the inhibition was 16% in assay [2] and -2% in assay [3]. The result in assay [5], in assay [6], in assay [7] and in assay [8] was inactive.
`COc1ccc(NC(=O)Nc2ccc(-c3ccncc3)c(Cl)c2)cc1N1CCN(C)CC1`: the growth inhibition in assay [1] is 62% (active); in assay [4], 98% (active). The inhibition in assay [2] was 19%; in assay [3], 3%. In addition, the outcome in assay [5], in assay [6], in assay [7] and in assay [8] was inactive.
For `N#Cc1ccc2c(c1)CCN(CCC1CCC(NC(=O)Nc3ccnc4ccccc34)CC1)C2` (configuration not stated), the growth inhibition in assay [1] was 77% (active); in assay [4], 104% (active). The inhibition in assay [2] was 38%; in assay [3], 2%. Besides, the result in assay [5], in assay [6], in assay [7] and in assay [8] was inactive.
For the compound `Cc1cc(NCCC(=O)NCCOc2ccccc2)nc(NCCOc2ccccc2)n1`, the growth inhibition is 20% in assay [1] and 92% (active) in assay [4]. The inhibition in assay [2] is 8%; in assay [3], 0%. Moreover, the outcome in assay [5], in assay [6], in assay [7] and in assay [8] was inactive.
Take `O=C(NCC1CCC(C(=O)NC2CCCc3ccccc32)CC1)c1ccc(O)c(-c2cccc([N+](=O)[O-])c2)c1` (configuration not stated): the values for the growth inhibition in assay [1] and in assay [4] were 97% (active) and 99% (active), respectively. For the same compound, the results for the inhibition in assay [2] and in assay [3] were 2% and -2%, respectively. In addition, the outcome in assay [5], in assay [6], in assay [7] and in assay [8] was inactive.
Regarding `CC1(C)CCCN(C(=O)c2cccc(-n3nc(-c4ccc(Cl)cc4)cc3N)c2)C1`, the values for the growth inhibition in assay [1] and in assay [4] were 98% (active) and 101% (active), respectively. Moreover, the inhibition in assay [2] is 13%; in assay [3], -2%. For the same compound, the outcome in assay [5], in assay [6], in assay [7] and in assay [8] was inactive.
With `CC1CN(CC(O)Cn2c3ccc(Br)cc3c3cc(Br)ccc32)CC(C)O1` (configuration not stated), the growth inhibition in assay [1] was 100% (active); in assay [4], 102% (active). In addition, the inhibition in assay [2] was -1%; in assay [3] it was 3%. Moreover, the outcome in assay [5], in assay [6], in assay [7] and in assay [8] was inactive.
`CCN(CC)c1ccc2nc(N)nc(N)c2c1Cl`: the growth inhibition is 1% in assay [1] and 92% (active) in assay [4]. Further, the figures for the inhibition in assay [2] and in assay [3] were 62% (active) and -5%, respectively. The outcome in assay [5], in assay [6], in assay [7] and in assay [8] was inactive.
As for `Fc1ccc(Nc2ccnc3cc(-c4ccc(CNCCN5CCOCC5)o4)ccc23)c(Cl)c1`, the growth inhibition in assay [1] is 99% (active); in assay [4] it was 100% (active). The inhibition in assay [2] was 34%; in assay [3], -1%. The result in assay [5], in assay [6], in assay [7] and in assay [8] was inactive.
In the case of `COc1cc(O)c2c(=O)c(OC)c(-c3cccc(Cl)c3OC3O[C@H](CO)[C@@H](O)[C@H](O)[C@H]3O)oc2c1OC` (some centres not stated), the growth inhibition in assay [1] is 6%; in assay [4], 101% (active). The inhibition in assay [2] is 16%; in assay [3], -2%. For the same compound, the outcome in assay [5], in assay [6], in assay [7] and in assay [8] was inactive.
Regarding `CN1CCC(N2CCN(c3ccc4c(=O)nc(CCc5cccc(F)c5F)n(CC(=O)N(C)Cc5ccc(-c6ccc(C(F)(F)F)cc6)cc5)c4n3)CC2)CC1`, the growth inhibition in assay [1] was 99% (active); in assay [4], 100% (active). The inhibition in assay [2] was 15%; in assay [3], 2%. In addition, the result in assay [5], in assay [6], in assay [7] and in assay [8] was inactive.
In the case of `COc1ccc(CN(C)CCCOc2ccc(NC(=O)C=Cc3ccc(C(C)(C)C)cc3)cc2)cc1OC`, the figures for the growth inhibition in assay [1] and in assay [4] were 87% (active) and 101% (active), respectively. Further, the inhibition in assay [2] was 14%; in assay [3], 2%. Also, the result in assay [5], in assay [6], in assay [7] and in assay [8] was inactive.
